Source: PubChem BioAssay
Calls of active or inactive are those of the source. Unless noted, how the calls were made is not given here.

Tests used:
[1] = test system: Wnt5a (protein binding on small-molecule microarray); experiment: small molecules binding Wnt5a protein – biophysical, small-molecule microarray, 635/667 nm fluorescence, primary screen (AID 1142); conditions: 635 nm fluorescence, higher = more signal;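 further: fluorescence read at 667 nm with signal to noise per printed feature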
[2] = ATP-based viability of Huh7 replicon cells – cell-based, CellTiter-Glo luminescence, basal, 48 h, cytotoxicity control for HCV replication inhibitor project, primary screen (AID 1143); conditions: higher = more signal, called active from +8 up or from −8 down;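 further: Huh7 hepatoma cells carrying a hepatitis C replication reporter with no stimulus; test concentration not given here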
[3] = Pseudomonas biofilm growth suppression – PAO1 strain, BacTiter-Glo luminescence, LB-PBS, primary screen (AID 1144); conditions: P. aeruginosa PAO1 biofilm, 12 h, higher = more signal
[4] = basal CRE-LacZ reporter activity in PC12 – cell-based, unstimulated, primary screen (AID 1145); conditions: no forskolin, luminescence, 4.5 h, higher = more signal, called active from +8 up or from −8 down
[5] = forskolin-driven CRE-LacZ activity in PC12 – cell-based, CRE-LacZ reporter, forskolin-stimulated, primary screen (AID 1146); conditions: luminescence, 4.5 h, higher = more signal, called active from +8 up or from −8 down;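 further: PC12 cells with 6xCRE LacZ reporter stimulated by forskolin 10 µM; beta-galactosidase reporter signal reflecting CREB driven transcription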
[6] = target: Streptavidin (Streptomyces avidinii) (UniProt P22629); experiment: compounds binding control protein streptavidin – biophysical, small-molecule microarray, 635/667 nm fluorescence, artefact control for SMM compound annotation, primary screen (AID 1147); conditions: higher = more signal;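 further: signal reflects streptavidin binding to arrayed compounds as a control protein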
[7] = probe aInhba binding on compound microarray – biochemical, small-molecule microarray, 635/667 nm fluorescence, primary screen (AID 1148); conditions: higher = more signal;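 further: score merges 667nm spot fluorescence with signal-to-noise for antibody binding to printed compounds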
Torsin-1A (Homo sapiens) [8] = target: Torsin-1A (Homo sapiens) (UniProt O14656); experiment: TOR1A wild-type binding on microarray – cell lysate, small-molecule microarray, lysate, 635/667 nm, primary screen (AID 1149); conditions: COS7 hTOR1A-WT lysate, 635 nm fluorescence, higher = more signal
Torsin-1A (Homo sapiens) [9] = target: Torsin-1A (Homo sapiens) (UniProt O14656); experiment: torsin A mutant lysate binding on microarrays – cell lysate, small-molecule microarray, COS7 lysate, 635/667 nm fluorescence, primary screen (AID 1150); conditions: COS7 hTOR1A mutant lysate, 635 nm fluorescence, higher = more signal;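 further: score pools 667 nm emission and signal to noise measuring lysate protein binding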
[10] = test system: Sonic hedgehog protein (Shh); experiment: Sonic hedgehog microarray binding compounds – biochemical, small-molecule microarray, 635/667 nm fluorescence, primary screen (AID 1151); conditions: 635 nm fluorescence, higher = more signal;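 further: Shh protein binding to compounds spotted on small-molecule microarray slides; score combines spot fluorescence intensity with signal-to-noise across triplicate slides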
[11] = optical density shifts of acrAB sulA E. coli – strain DRC41, OD650, 48 h, E. coli filamentation inducer project, primary screen (AID 1152); conditions: higher = more signal, called active from +8 up or from −8 down;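 further: E. coli MC1000 strain DRC41 lacking acrAB efflux pump and sulA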
[12] = probe aLefty1 binding on compound microarray – biochemical, small-molecule microarray, 635/667 nm fluorescence, primary screen (AID 1153); conditions: higher = more signal;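 further: score merges spot fluorescence with signal-to-noise ratio from the scanned slide images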
[13] = plasmodial surface anion channel blockers, osmotic lysis – cell-based, P. falciparum Indochina, OD700, 1 h, primary screen (AID 1154); conditions: P. falciparum Indochina infected RBC osmotic lysis, higher = more signal, called active from +8 up or from −8 down
[14] = plasmodial surface anion channel blockers, osmotic lysis – cell-based, P. falciparum Indochina, OD700, 2 h, primary screen (AID 1155);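 further: lysis reports solute entry through the parasite surface anion channel PSAC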; conditions: P. falciparum Indochina infected erythrocytes, higher = more signal, called active from +8 up or from −8 down
[15] = changes in parasitized red cell lysis, either direction – P. falciparum Indochina, OD700, 3 h, PSAC antagonist project, primary screen (AID 1156); conditions: P. falciparum-infected erythrocytes, osmotic lysis, higher = more signal, called active from +8 up or from −8 down
[16] = plasmodial surface anion channel blockers, osmotic lysis – cell-based, P. falciparum Indochina, OD700, 18 h, primary screen (AID 1157); conditions: P. falciparum Indochina infected erythrocytes, osmotic lysis OD700, 18 h; higher = more signal, called active from +8 up or from −8 down
[17] = S6 kinase pathway phospho-S6 level changes – cell-based, A549, cytoblot, luminescence, serum-stimulated, primary screen (AID 1158); conditions: 5 h, higher = more signal;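 further: serum-stimulated A549 lung adenocarcinoma cells; signal is phosphorylated S6 detected by cytoblot immunostaining with HRP secondary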
[18] = target: NADPH oxidase 2 (Homo sapiens) (UniProt P04839); experiment: compounds shifting NOX2 Amplex Red fluorescence – cell-based, HEK293-NOX2, PMA-stimulated, NOX inhibitor project, primary screen (AID 1159); conditions: 45 min, higher = more signal, called active from +8 up or from −8 down; further: test concentration not given here
[19] = target: NADPH oxidase 4 (Homo sapiens) (UniProt Q9NPH5); experiment: compounds shifting NOX4 Amplex Red fluorescence – cell-based, HEK293-NOX4, tetracycline-induced, NOX inhibitor project, primary screen (AID 1160); conditions: HEK293-NOX4, Amplex Red H2O2 fluorescence, 45 min; higher = more signal, called active from +8 up or from −8 down
[20] = target: NADPH oxidase 5 (Homo sapiens) (UniProt Q96PH1); experiment: compounds shifting NOX5 Amplex Red fluorescence – cell-based, HEK293-NOX5, NOX inhibitor project, primary screen (AID 1161); conditions: HEK293-NOX5, ionomycin, 45 min, higher = more signal
NADPH oxidase 5 (Homo sapiens), sequence (Q96PH1 whole entry, looked up): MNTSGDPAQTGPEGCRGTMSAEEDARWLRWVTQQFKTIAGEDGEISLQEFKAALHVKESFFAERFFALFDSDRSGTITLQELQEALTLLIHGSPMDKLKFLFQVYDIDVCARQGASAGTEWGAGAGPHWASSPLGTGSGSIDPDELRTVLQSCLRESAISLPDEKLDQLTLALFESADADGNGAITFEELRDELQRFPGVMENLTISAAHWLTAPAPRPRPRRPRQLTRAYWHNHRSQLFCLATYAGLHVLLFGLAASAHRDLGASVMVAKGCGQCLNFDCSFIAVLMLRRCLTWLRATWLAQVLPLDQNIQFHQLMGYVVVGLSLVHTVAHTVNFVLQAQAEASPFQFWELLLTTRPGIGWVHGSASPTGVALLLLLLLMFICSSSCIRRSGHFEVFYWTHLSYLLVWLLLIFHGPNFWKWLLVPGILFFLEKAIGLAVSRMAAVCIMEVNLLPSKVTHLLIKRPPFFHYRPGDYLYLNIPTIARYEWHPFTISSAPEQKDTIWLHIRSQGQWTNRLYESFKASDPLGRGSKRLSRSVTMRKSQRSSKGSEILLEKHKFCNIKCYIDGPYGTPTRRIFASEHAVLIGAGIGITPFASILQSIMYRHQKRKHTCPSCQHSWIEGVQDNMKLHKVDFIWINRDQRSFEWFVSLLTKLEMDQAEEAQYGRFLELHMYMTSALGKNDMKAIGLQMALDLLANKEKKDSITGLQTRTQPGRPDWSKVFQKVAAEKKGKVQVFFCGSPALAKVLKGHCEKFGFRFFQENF

NADPH oxidase 2 (Homo sapiens), sequence (P04839 whole entry, looked up): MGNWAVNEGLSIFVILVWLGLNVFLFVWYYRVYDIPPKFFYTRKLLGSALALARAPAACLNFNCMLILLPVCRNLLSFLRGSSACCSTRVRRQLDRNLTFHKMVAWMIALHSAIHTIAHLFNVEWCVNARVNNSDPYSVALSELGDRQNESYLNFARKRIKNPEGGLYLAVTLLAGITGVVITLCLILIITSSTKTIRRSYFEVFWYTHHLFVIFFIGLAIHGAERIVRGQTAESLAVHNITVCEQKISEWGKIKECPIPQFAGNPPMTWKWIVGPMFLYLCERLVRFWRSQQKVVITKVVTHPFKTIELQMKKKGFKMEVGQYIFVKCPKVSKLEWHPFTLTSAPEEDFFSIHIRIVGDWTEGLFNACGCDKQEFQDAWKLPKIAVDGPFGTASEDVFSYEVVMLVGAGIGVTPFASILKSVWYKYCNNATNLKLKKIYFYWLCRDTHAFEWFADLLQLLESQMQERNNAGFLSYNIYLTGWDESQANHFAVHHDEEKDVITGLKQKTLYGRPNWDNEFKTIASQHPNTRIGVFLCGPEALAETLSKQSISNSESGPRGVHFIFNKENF
NADPH oxidase 4 (Homo sapiens), sequence (Q9NPH5 whole entry, looked up): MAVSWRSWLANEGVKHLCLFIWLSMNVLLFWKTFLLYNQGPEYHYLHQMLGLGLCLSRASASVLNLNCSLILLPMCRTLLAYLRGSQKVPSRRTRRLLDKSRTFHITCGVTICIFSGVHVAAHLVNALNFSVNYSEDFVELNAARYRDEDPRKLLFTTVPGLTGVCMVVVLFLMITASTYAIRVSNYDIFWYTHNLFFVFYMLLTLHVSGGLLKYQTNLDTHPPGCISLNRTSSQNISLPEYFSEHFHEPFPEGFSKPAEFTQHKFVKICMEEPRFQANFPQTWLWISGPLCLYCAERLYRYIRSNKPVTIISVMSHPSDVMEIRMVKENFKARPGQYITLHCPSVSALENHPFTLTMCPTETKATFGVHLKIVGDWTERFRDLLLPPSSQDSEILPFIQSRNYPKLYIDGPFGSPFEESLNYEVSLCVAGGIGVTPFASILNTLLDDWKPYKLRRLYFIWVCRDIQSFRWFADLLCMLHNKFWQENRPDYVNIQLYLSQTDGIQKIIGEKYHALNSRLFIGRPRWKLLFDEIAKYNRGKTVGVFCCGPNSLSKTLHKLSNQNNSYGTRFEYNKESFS
Streptavidin (Streptomyces avidinii), sequence (P22629 whole entry, looked up): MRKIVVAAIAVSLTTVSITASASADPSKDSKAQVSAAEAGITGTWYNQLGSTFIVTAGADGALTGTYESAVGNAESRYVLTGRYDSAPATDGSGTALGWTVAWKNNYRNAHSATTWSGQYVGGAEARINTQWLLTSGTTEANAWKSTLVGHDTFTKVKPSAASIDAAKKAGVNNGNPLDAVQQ
Torsin-1A (Homo sapiens), sequence (O14656 whole entry, looked up): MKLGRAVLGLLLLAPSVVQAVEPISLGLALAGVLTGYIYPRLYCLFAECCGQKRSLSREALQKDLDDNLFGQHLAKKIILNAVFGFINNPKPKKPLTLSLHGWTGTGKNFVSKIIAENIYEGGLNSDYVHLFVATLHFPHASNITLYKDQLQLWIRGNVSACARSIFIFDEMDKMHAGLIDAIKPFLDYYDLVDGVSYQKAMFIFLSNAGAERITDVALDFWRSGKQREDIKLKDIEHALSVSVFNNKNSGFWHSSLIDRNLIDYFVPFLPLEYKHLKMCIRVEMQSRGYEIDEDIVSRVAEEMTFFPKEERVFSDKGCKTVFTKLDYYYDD

Compound	composite z-score [1]	z-score [2]	z-score [3]	z-score [4]	z-score [5]	composite z-score [6]	composite z-score [7]	composite z-score (Torsin-1A (Homo sapiens) [8])	composite z-score (Torsin-1A (Homo sapiens) [9])	composite z-score [10]	z-score [11]	composite z-score [12]	z-score [13]	z-score [14]	z-score [15]	z-score [16]	z-score [17]	z-score [18]	z-score [19]	z-score [20]
COc1cc(OC)c(C(O)C2C=CC3C(=O)N(c4ccccc4)C(=O)C3N2Nc2ccccc2)cc1Br (stereo not given)	-0.0276	-1.12 (inactive)	-0.415 (inactive)	0.0501 (inactive)	-0.434 (inactive)	1.24	0.0155	-0.162	0.282	-0.381	-0.789 (inactive)	0.0834	20.2 (active)	5.27 (inactive)	0.508 (inactive)	2.03 (inactive)	-0.543	-1.61 (inactive)	-4.38 (inactive)	-2.38
CCOC(=O)C[C@H]1[C@H](OC(=O)Cc2ccc3c(c2)OCO3)[C@@H](NC(=O)Cc2ccc(OC)cc2)c2cc(OCCCO)ccc2N1C(=O)c1ccc2ccccc2n1	-0.223	-0.823 (inactive)	-0.687 (inactive)	10.1 (active)	-1.24 (inactive)	0.0739	-0.0547	0.183	0.714	0.492	2.96 (inactive)	0.0889	3.63 (inactive)	-0.486 (inactive)	-1.03 (inactive)	-1.01 (inactive)	1.29	-1.03 (inactive)	1.04 (inactive)	1.05
C=CCOC(=O)[C@H]1[C@@H]2C(=O)O[C@@H](c3ccccc3)[C@@H](c3ccccc3)N2[C@@H](c2ccc(OCCOC(=O)[C@@H]3C[C@@H]4C(=O)N[C@@H](CCCCNC(C)=O)C(=O)N4[C@@H]3c3ccc(O)cc3)cc2)[C@]12C(=O)Nc1ccc(I)cc12	0.804	-0.257 (inactive)	0.272 (inactive)	0.143 (inactive)	0.236 (inactive)	-0.139	0.225	1.25	1.15	2.21	-0.465 (inactive)	0.471	1.33 (inactive)	1.52 (inactive)	3.07 (inactive)	0.964 (inactive)	-0.621	1.08 (inactive)	0.351 (inactive)	2.35
Cc1ccc(S[C@]2(C(=O)NCC(F)(F)F)CC(=O)N(Cc3ccccc3)[C@@H]2c2ccc(CO)cc2I)cc1	0.0543	-1.22 (inactive)	0.479 (inactive)	-0.581 (inactive)	1.83 (inactive)	-0.119	0.0228	-0.565	-0.49	0.237	-0.764 (inactive)	0.0355	4.23 (inactive)	0.283 (inactive)	0.173 (inactive)	0.279 (inactive)	-0.404	1.22 (inactive)	-1.33 (inactive)	0.776
COc1ccc([Si](C)(C)[C@@H]2[C@@H](CC(=O)N(CCO)Cc3ccccc3)O[C@]3(C(=O)N(Cc4cccc(N5CCOC5=O)c4)c4ccccc43)[C@H]2C)cc1	-0.129	-5.47 (inactive)	-0.122 (inactive)	0.748 (inactive)	-0.62 (inactive)	-0.121	-0.176	0.787	0.347	1.52	-0.179 (inactive)	0.677	5.73 (inactive)	1.14 (inactive)	-0.0706 (inactive)	0.843 (inactive)	0.475	1.08 (inactive)	1.35 (inactive)	1.75
CO[C@]12C=C(Br)[C@@H](C[C@@H]1c1cccc(C)c1)[C@@]1(CO1)C2=O	-0.161	-0.795 (inactive)	-0.863 (inactive)	0.223 (inactive)	5.27 (inactive)	-0.433	-0.154	-0.436	-0.407	0.841	-0.009 (inactive)	-0.0035	-0.219 (inactive)	-0.119 (inactive)	0.442 (inactive)	-0.382 (inactive)	0.149	-0.356 (inactive)	0.539 (inactive)	-0.588
C=C(COC)/C(=C/C[C@H](OC(=O)c1ccncc1)c1ccccc1OCCO)c1cnc2ccccc2c1	0.488	-0.854 (inactive)	-1.13 (inactive)	3.24 (inactive)	1.42 (inactive)	0.294	0.156	1.57	1.42	2.22	0.657 (inactive)	0.401	13 (active)	1.86 (inactive)	1.31 (inactive)	0.553 (inactive)	0.513	-1.85 (inactive)	-0.502 (inactive)	-0.71
C=CC[C@]1(C(=O)O)COC(c2ccc(OCCCO)cc2)=N1	-0.0405	0.543 (inactive)	-0.852 (inactive)	1.46 (inactive)	0.123 (inactive)	-0.447	-0.103	-0.0985	0.338	0.0518	-0.27 (inactive)	0.0437	2.23 (inactive)	-0.0432 (inactive)	0.472 (inactive)	0.2 (inactive)	-0.331	0.388 (inactive)	-0.287 (inactive)	1.09
